The record followed here is PubChem BioAssay AID1942 (Johns Hopkins Ion Channel Center, 2009).

About 580 (24%) of roughly 2,400 compounds were called active. A selection follows. Unmarked numbers belong to inactive results.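 The calls were made as follows: active = activity change at or above the mean plus 3 SD of buffer wells without dofetilide, per plate; inactive = the rest.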

The target in this experiment is Potassium voltage-gated channel subfamily KQT member 2 (Rattus norvegicus) (UniProt O88943). Briefly: KCNQ2 potentiation in CHO cells – cell-based, FluxOR thallium flux, counter-screen for hERG block protector project, confirmation (AID 1942).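 Also: normalized value minus buffer-control mean plus three SD of buffer wells.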 The conditions noted are these: FluxOR thallium flux fluorescence, at 10 µM, stronger effect = higher value. In general terms: The purpose of a counterscreen is to sort out artefacts and off-target activity.
Sequence of Potassium voltage-gated channel subfamily KQT member 2 (Rattus norvegicus) (O88943 whole entry, looked up): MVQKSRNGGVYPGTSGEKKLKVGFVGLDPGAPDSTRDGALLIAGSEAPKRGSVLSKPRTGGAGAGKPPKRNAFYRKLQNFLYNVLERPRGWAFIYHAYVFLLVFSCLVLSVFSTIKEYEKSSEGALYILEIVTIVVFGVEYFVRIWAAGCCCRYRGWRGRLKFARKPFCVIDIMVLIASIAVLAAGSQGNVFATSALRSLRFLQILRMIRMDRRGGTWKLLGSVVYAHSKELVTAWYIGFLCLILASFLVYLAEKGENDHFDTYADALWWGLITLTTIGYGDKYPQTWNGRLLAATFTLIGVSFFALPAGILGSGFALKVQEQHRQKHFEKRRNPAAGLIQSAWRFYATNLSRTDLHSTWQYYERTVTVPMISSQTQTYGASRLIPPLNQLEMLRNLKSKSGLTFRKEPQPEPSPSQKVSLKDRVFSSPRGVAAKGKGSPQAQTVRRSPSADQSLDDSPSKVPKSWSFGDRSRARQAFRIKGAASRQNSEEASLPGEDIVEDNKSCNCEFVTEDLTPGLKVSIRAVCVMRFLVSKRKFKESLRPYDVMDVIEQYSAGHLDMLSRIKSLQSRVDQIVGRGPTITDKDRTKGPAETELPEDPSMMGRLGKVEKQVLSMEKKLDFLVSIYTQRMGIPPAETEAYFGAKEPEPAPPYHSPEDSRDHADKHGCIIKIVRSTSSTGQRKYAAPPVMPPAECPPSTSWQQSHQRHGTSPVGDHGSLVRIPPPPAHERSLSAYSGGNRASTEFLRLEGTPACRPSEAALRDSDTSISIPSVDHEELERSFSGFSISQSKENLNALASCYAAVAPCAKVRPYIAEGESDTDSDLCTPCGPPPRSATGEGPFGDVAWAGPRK
`O=C(O)CNC(=O)c1ccc(NC(=O)/C(=C/c2ccccc2)NC(=O)c2ccco2)cc1`: the activity change, less the hit threshold was -25.9%.
Then `COCCNC(=O)C1CCN(S(=O)(=O)N2CCC3(CC2)OCCO3)CC1`, with -21.8%.
Then `CCc1nc2sc3c(c2c(=S)[nH]1)CC(C)(C)OC3`, with -13.3%; and `Cc1ccc2[nH]c(C(=O)O)c(-c3ccccc3)c2c1`, with -8.1%.
For the compound `O=C(Nc1ccccc1)OCCCCCOC(=O)Nc1ccccc1`, the activity change, less the hit threshold is -18.2%.
Then `CCCCCN(C(=O)CCC(=O)OCC(=O)N(C)C1CCCCC1)c1c(N)n(CCCC)c(=O)[nH]c1=O`, with -22.7%; and `O=C(COC(=O)c1cnccn1)c1ccc(Cl)cc1`, with -17%; and `S=c1nc(-c2ccccc2)[nH]c2ccc(Br)cc12`, with 135% (active).
Then `O=C(NC(=S)N1CCCc2ccccc21)c1ccccc1`, with -7.9%.
Then `NS(=O)(=O)c1ccc(Sc2ccc3c(c2)CCC3)nc1`, with -2.7%; and `O=c1c2cc(Br)ccc2nc(-c2ccccc2)n1O`, with 36.9% (active).
Turning to `Cc1ccc(N=C2NC(=O)/C(=C/c3cccs3)S2)cc1C`, the activity change, less the hit threshold was -6.4%.
Then `Cc1cc(C)cc(-n2ncc3c2CCCC3NC(=O)c2csnn2)c1` (stereo not drawn), with -28.6%; and `CC(C(=O)N1CCN(c2ccc([N+](=O)[O-])cc2)CC1)N1C(=O)C2CC=CCC2C1=O` (stereo not drawn), with -20.1%; and `CCOC(=O)c1nc(C)n(-c2ccc(Cl)cc2)n1`, with -12.5%.
Then `COc1ccc(C(=O)CC(=O)C(=O)Nc2ccc(C)cc2Cl)cc1`, with 10.2% (active); and `COc1cccc(C(=O)/C=C/Nc2ccc(S(=O)(=O)Nc3cnc4ccccc4n3)cc2)c1`, with -20.6%.
Then `Cc1ccc2[nH]c3c(c2c1)CNCC3`, with -13.7%; and `N=C1SCC(=O)N1c1ncc(Cc2ccccc2Cl)s1`, with -20.8%.
In the case of `Cc1ccc(SCc2ccc(C(=O)N3CCCC3)cc2)cc1`, the activity change, less the hit threshold was -13.9%.
Then `CC1CCN(C(=S)NC(=O)c2cccs2)CC1`, with 2.2% (active); and `Cc1cc(C(=O)CCC(=O)NC(C)c2ccc(S(N)(=O)=O)cc2)c(C)s1` (stereo not drawn), with -10%.
Then `Cc1cc(=O)oc(C)c1C(=O)NCCC(C)C`, with -6.2%.
`COc1ccc2nc(NC(=S)NC(=O)c3ccco3)sc2c1`: the activity change, less the hit threshold is 27.9% (active).
As for `Nc1nonc1-n1nnc(C(=O)N/N=C/c2ccccn2)c1-c1ccccc1`, the activity change, less the hit threshold was -18.1%.
Then `N#Cc1c2n(c3c(=O)n(Cc4ccc(Cl)cc4)cnc13)CCCC2`, with -19.7%; and `Cc1ccc2cc(CN(CCCN(C)C)C(=S)NCc3ccccc3)c(=O)[nH]c2c1C`, with -23.9%.
Then `Cc1nn(-c2cccc(C(F)(F)F)c2)c(Cl)c1/C=N/Nc1cccc(C(=O)O)c1`, with 17.9% (active); and `CC(C)(C)c1ccccc1NC(=S)NC1CCCC1`, with -7.6%; and `CCN(CC)CCOC(=O)C(c1ccccc1)c1ccccc1`, with -11.4%.
Then `Oc1ccc(N=Nc2ccc3c(c2)OCCO3)c2ncccc12`, with -11.2%; and `O=c1c([N+](=O)[O-])c(N2CCCCC2)c2ccccc2n1-c1ccccc1`, with -20.7%; and `O=C(CCNS(=O)(=O)c1ccc(Cl)cc1)OCC(=O)N1CCN(C(=O)c2ccco2)CC1`, with -17.9%.
With `Nc1ccc(C(=O)OCC(=O)N2CCN(C(=O)c3ccco3)CC2)cc1[N+](=O)[O-]`, the activity change, less the hit threshold was -23.4%.
Then `CC(C)(C)NC(=O)C(=O)NNC(=O)COc1ccccc1`, with -16.3%.
Consider `CC(=O)C1C(=O)c2c(cccc2[N+](=O)[O-])C1=Nc1ccccc1C` (stereo not drawn), for which the activity change, less the hit threshold was -21.7%.
Then `Cc1ccc(CNS(=O)(=O)c2ccc(C(F)(F)F)cc2)n1C`, with -26.5%; and `Cc1nn(C(=O)CNC(=O)c2ccccc2)c(C)c1C`, with 17.2% (active).
Then `CS(=O)(=O)c1sc(C(=O)NC(=S)Nc2ccc(OC(F)(F)F)cc2)c2c1C=CCC2`, with -11%; and `CCC1=C(OC(=O)N(CC)CC)N2C(=O)OC(=NCC3CC3)[C@]2(C)[C@H]2C1=CC[C@H]1C(=O)N(C)C(=O)[C@H]12`, with -15.9%.
With `CC12CCC(C(=O)NCc3ccc4c(c3)OCO4)(CC1=O)C2(C)C` (stereo not drawn), the activity change, less the hit threshold is -5.5%.
Then `O=[N+]([O-])c1cccc(NC(=S)Nc2nc(-c3ccccc3Cl)cs2)c1`, with -7.3%; and `CC(=O)Nc1ccccc1NC(=O)C/C(C)=N/NC(=O)c1ccc([N+](=O)[O-])c(Cl)c1`, with -19%; and `O=C(CCc1ccccc1)Nc1nnc(-c2ccccn2)o1`, with -17.4%.
Then `Cc1ccc2c(CN3CCOCC3)cc(=O)oc2c1`, with -5.1%; and `CCc1nnc(NS(=O)(=O)c2ccc(NC(=S)NC(=O)/C=C/c3ccc(OC)cc3)cc2)s1`, with -7.3%.
Then `C=CCn1c(O)c(N=NC(=S)Nc2ccc(OC)c(Cl)c2)c2ccccc21`, with 3.8% (active); and `COc1cccc(C(=O)NNC(=O)C(=O)Nc2cccc3ccccc23)c1`, with 59.7% (active); and `CC1(OC(=O)C2CCCC2)C(=O)C=C2C=C(c3ccc(C#N)cc3)OC=C2C1=O` (stereo not drawn), with -18.1%.
Take `Cc1oc2ccc(OCc3ccc(Cl)cc3)cc2c1C(=O)O`: the activity change, less the hit threshold is -3.6%.
Then `Cn1c(=S)[nH]c2scc(-c3cccs3)c2c1=O`, with 70.4% (active); and `Cc1nn(-c2ccc(Cl)cc2)c2sc(C(=O)c3c(N)n(C)c(=O)n(C)c3=O)cc12`, with -14.1%; and `O=C(O)Cc1sc(-c2ccc(Cl)cc2)nc1-c1ccccc1`, with -19.7%.
Then `CC(C)OC(=O)c1c2nc3ccccc3nc2n2c1[nH]c(=O)c1ccccc12`, with 83.4% (active).
Then `O=C1c2ccccc2C(=O)N1CCc1nc(-c2ccccn2)no1`, with -15.6%.
As to `O=C(CCC(=O)Nc1ccccc1)NNC(=O)c1ccco1`, the activity change, less the hit threshold is -23.9%.
On to `CCOc1ccc(NC(=O)C2C(C(=O)O)C3(Cl)C(Cl)=C(Cl)C2(Cl)C3(Cl)Cl)cc1` (stereo not drawn), for which the activity change, less the hit threshold is -15.5%.
Then `COc1ccc(OC)c(NC(=O)C(=O)NNC(=O)c2cccs2)c1`, with -6.1%; and `COc1ccc(C)cc1-n1nnnc1SCc1nc2ccccc2c(=O)[nH]1`, with -22%.
With `COc1ccc(Cn2c(O)cc(=O)[nH]c2=O)cc1`, the activity change, less the hit threshold is -20.5%.
Consider `O=C(COc1ccccc1[N+](=O)[O-])Nc1cc(Cl)ccc1C(=O)O`, for which the activity change, less the hit threshold was -11.3%.
Then `CN1CCN(c2nnc(-c3cccs3)c3ccccc23)CC1`, with -26.6%; and `Brc1ccc(C2=CC(c3ccco3)n3nnnc3N2)cc1` (stereo not drawn), with -16.3%; and `Cc1ccc(CNC(=O)c2ccc(CNc3c(N4CCCC4)c(=O)c3=O)cc2)cc1`, with -23.6%.
Then `O=C(NC1CCCC1)c1ccc(Br)o1`, with -20.5%.
For `O=c1c(-c2cccc3ccccc23)[n+]([O-])c2ccccc2n1O`, the activity change, less the hit threshold was 5.6% (active).
Then `C=C(C)CNC(=S)NN=C1c2ccccc2-c2ccccc21`, with -7.1%; and `CCN(/N=C/c1ccc(Cl)cc1)c1cc(=O)n(C)c(=O)[nH]1`, with -19%.
Then `CC1CCN(S(=O)(=O)c2ccc3nc(N4CCN(c5ccccc5)CC4)ccc3c2)CC1`, with -25.2%; and `Cc1ccc(C(C)NC(=O)c2ccc3c(c2)OCO3)cc1C` (stereo not drawn), with 27.1% (active).
Turning to `COc1ccc2ncc(OC(C)=O)cc2c1`, the activity change, less the hit threshold was -7.9%.
Then `NC(=O)CC1NC(=O)c2ccccc21` (stereo not drawn), with -13.3%; and `O=C(NC(=S)N1CCCCCC1)c1ccc(Cl)cc1Cl`, with 7.1% (active).
Then `CSC1=C(C#N)C(CC(C)C)C2=C(CCCC2=O)N1` (stereo not drawn), with -12.3%; and `COc1ccc(NC(=O)N2CCN(c3ccc([N+](=O)[O-])cc3)CC2)cc1OC`, with -23.2%; and `Cc1cc(C)cc(NC(=O)N2CCCC2C(=O)Nc2ccc(-n3cnnn3)c(C)c2)c1` (stereo not drawn), with -19%.
In the case of `COc1cc(Br)cc(C=Nc2cccc(C(F)(F)F)c2)c1O`, the activity change, less the hit threshold is 5.7% (active).
Then `O=c1c(-c2ccccc2)[n+]([O-])c2ccccc2n1O`, with -16.2%; and `COCCNC(=O)C(c1ccc(C)o1)N(Cc1ccc(OC)cc1)C(=O)Cn1nnc2ccccc21` (stereo not drawn), with 19.1% (active); and `CCOc1ccc(/C=C2\CCc3ccccc3C2=O)cc1`, with -13.5%.
Then `C=CCN(CC=C)C(=S)NC(=O)c1ccc(OC)c(Br)c1`, with 46% (active).
Then `Cc1cc(C(=O)NCCN2C(=O)S/C(=C\c3cccs3)C2=O)ccc1[N+](=O)[O-]`, with -16.8%; and `CCOC(=O)Cc1csc(NC(=S)NC(=O)c2ccccc2C)n1`, with 3.3% (active); and `O=C1c2ccccc2NC(c2ccc(Br)s2)N1O` (stereo not drawn), with 70.9% (active).
For `Cc1snnc1C(=O)NC(=S)Nc1ccccc1`, the activity change, less the hit threshold was 30.3% (active).
Then `CCN1C(=O)/C(=C/N2CCc3ccccc32)SC1=S`, with -17.3%; and `CC(C)c1ccc(CNc2nc3nc4c(c(=O)n3[nH]2)CCC4)cc1`, with 0.8% (active); and `O=C(CCl)NCCN1C(=O)S/C(=C\c2cccnc2)C1=O`, with -19%.
With `Cc1ccc(NC(=O)c2cc(-c3ccc4c(c3)OCO4)on2)cc1`, the activity change, less the hit threshold is -8.6%.
With `CN1CCN(c2ccc(NC(=O)c3ccc(Br)o3)cc2)CC1`, the activity change, less the hit threshold was -6.3%.
`Cc1nn(-c2ccccc2)c(Cl)c1/C=C1\SC(=S)NC1=O`: the activity change, less the hit threshold was 60.1% (active).
Then `CCC(C)n1c(=S)[nH]c2ccccc2c1=O` (stereo not drawn), with 25% (active).
Then `O=C(O)CC1S/C(=N/N=C/c2ccc(-c3ccccc3[N+](=O)[O-])o2)NC1=O` (stereo not drawn), with -23.4%.
As for `O=C(NCCOC(=O)c1ccc([N+](=O)[O-])cc1)c1cccnc1`, the activity change, less the hit threshold was -12.2%.
Turning to `Cn1nnnc1Sc1ncnc2scc(-c3ccc(F)cc3)c12`, the activity change, less the hit threshold was -21.3%.
Then `COc1ccc(-c2cc(=O)oc3cc(OCC(C)=O)ccc23)cc1`, with -20.9%.
Then `O=C1NC(=O)/C(=C/c2cc3c(cc2Br)OCO3)S1`, with -28.6%; and `CC(C)(C)NC(=O)C(=O)NNC(=O)c1ccccc1`, with -9.7%.
